The whole screen tested about 5,500 compounds, of which about 2,000 (36%) were called active. Not shown: some 18% with an inconclusive outcome. Cut-off read from the data, not from the text of the source: active = normalized growth mostly below about 0.91 (no sharp cut-off); inconclusive = no clear call, values can overlap the other calls; inactive = mostly above about 0.92. The list shows a part of the results.
Assay: chemical genetic growth profiling, strain panel (AID 1159580);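 note: tested at 20 µM; growth read once vehicle control cultures reached saturation at 30 °C; 1 = growth at the plate median or of vehicle wells; lower values mean less growth of the strain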
Details: growth OD

Measured: normalized growth

c1ccc(N=Nc2ccccc2)cc1
inactive: S. cerevisiae deletion strains, locus YJR066W, strain TOR1, hits give low values 0.95 | S. cerevisiae deletion strains, locus YJR075W, strain HOC1, hits give low values 0.98 | S. cerevisiae deletion strains, locus YKL009W, strain mrt4, hits give low values 1 | S. cerevisiae deletion strains, locus YKL068W, hits give low values 1.02 | S. cerevisiae deletion strains, locus YKL085W, strain MDH1 (second series), hits give low values 1.01 | S. cerevisiae deletion strains, locus YKL085W, strain MDH1, hits give low values 1.01 | S. cerevisiae deletion strains, locus YKL160W, strain elf1, hits give low values 0.996 | S. cerevisiae deletion strains, locus YKL190W, strain CNB1, hits give low values 0.993 | S. cerevisiae deletion strains, locus YKR001C, strain vps1, hits give low values 0.979 | S. cerevisiae deletion strains, locus YKR026C, strain gcn3, hits give low values 0.982 | S. cerevisiae deletion strains, locus YKR091W, strain srl3, hits give low values 0.987 | S. cerevisiae deletion strains, locus YLL001W, strain dnm1, hits give low values 0.977 | S. cerevisiae deletion strains, locus YLL026W, hits give low values 0.986 | S. cerevisiae deletion strains, locus YLL041C, strain sdh2, hits give low values 0.989 | S. cerevisiae deletion strains, locus YLR027C, strain aat2, hits give low values 0.983 | S. cerevisiae deletion strains, locus YLR039C, strain RIC1, hits give low values 0.878 | S. cerevisiae deletion strains, locus YLR058C, strain SHM2, hits give low values 0.992 | S. cerevisiae deletion strains, locus YLR102C, strain apc9, hits give low values 1.03 | S. cerevisiae deletion strains, locus YLR113W, strain HOG1, hits give low values 0.978 | S. cerevisiae deletion strains, locus YLR221C, strain rsa3, hits give low values 0.984 | S. cerevisiae deletion strains, locus YLR258W, strain gsy2, hits give low values 0.974 | S. cerevisiae deletion strains, locus YLR262C, strain YPT6 (second series), hits give low values 0.921 | S. cerevisiae deletion strains, locus YLR262C, strain YPT6, hits give low values 0.887 | S. cerevisiae deletion strains, locus YLR268W, strain sec22, hits give low values 0.988 | S. cerevisiae deletion strains, locus YLR320W, strain mms22, hits give low values 0.993 | S. cerevisiae deletion strains, locus YLR330W, strain CHS5, hits give low values 1.01 | S. cerevisiae deletion strains, locus YLR342W, strain FKS1 (second series), hits give low values 0.966 | S. cerevisiae deletion strains, locus YLR342W, strain FKS1, hits give low values 0.994 | S. cerevisiae deletion strains, locus YLR357W, strain rsc2, hits give low values 0.97 | S. cerevisiae deletion strains, locus YLR370C, strain arc18, hits give low values 0.996 | S. cerevisiae deletion strains, locus YLR371W, strain rom2, hits give low values 1.02 | S. cerevisiae deletion strains, locus YLR384C, strain iki3, hits give low values 0.973 | S. cerevisiae deletion strains, locus YLR418C, strain cdc73, hits give low values 1 | S. cerevisiae deletion strains, locus YML016C, strain PPZ1, hits give low values 1.01 | S. cerevisiae deletion strains, locus YML032C, strain rad52, hits give low values 1.01 | S. cerevisiae deletion strains, locus YML120C, strain ndi1, hits give low values 0.976 | S. cerevisiae deletion strains, locus YML124C, strain tub3, hits give low values 1.03 | S. cerevisiae deletion strains, locus YMR058W, strain fet3, hits give low values 0.99 | S. cerevisiae deletion strains, locus YMR078C, strain ctf18, hits give low values 1.01 | S. cerevisiae deletion strains, locus YMR125W, strain sto1, hits give low values 0.978 | S. cerevisiae deletion strains, locus YMR129W, hits give low values 0.991 | S. cerevisiae deletion strains, locus YMR205C, strain PFK2, hits give low values 0.952 | S. cerevisiae deletion strains, locus YMR223W, strain ubp8, hits give low values 1 | S. cerevisiae deletion strains, locus YMR231W, strain pep5, hits give low values 0.991 | S. cerevisiae deletion strains, locus YMR263W, strain SAP30, hits give low values 0.972 | S. cerevisiae deletion strains, locus YMR307W, strain GAS1, hits give low values 0.945 | S. cerevisiae deletion strains, locus YNL067W, strain RPL9B, hits give low values 0.975 | S. cerevisiae deletion strains, locus YNL071W, strain lat1, hits give low values 1 | S. cerevisiae deletion strains, locus YNL183C, strain NPR1, hits give low values 0.904 | S. cerevisiae deletion strains, locus YNL209W, strain ssb2, hits give low values 0.991 | S. cerevisiae deletion strains, locus YNL233W, strain BNI4, hits give low values 0.971 | S. cerevisiae deletion strains, locus YNL248C, strain rpa49, hits give low values 0.993 | S. cerevisiae deletion strains, locus YNL250W, strain rad50, hits give low values 1.03 | S. cerevisiae deletion strains, locus YNL271C, strain bni1, hits give low values 1.03 | S. cerevisiae deletion strains, locus YNL298W, strain CLA4, hits give low values 1 | S. cerevisiae deletion strains, locus YNL307C, strain MCK1, hits give low values 1 | S. cerevisiae deletion strains, locus YNL322C, strain KRE1 (second series), hits give low values 0.974 | S. cerevisiae deletion strains, locus YNR049C, strain mso1, hits give low values 0.994 | S. cerevisiae deletion strains, locus YNR052C, strain pop2, hits give low values 1.03 | S. cerevisiae deletion strains, locus YOL006C, strain TOP1, hits give low values 0.974 | S. cerevisiae deletion strains, locus YOL012C, strain htz1 0.782 | S. cerevisiae deletion strains, locus YOL147C, strain pex11, hits give low values 1.02 | S. cerevisiae deletion strains, locus YOR001W, strain rrp6, hits give low values 0.991 | S. cerevisiae deletion strains, locus YOR061W, strain CKA2, hits give low values 1 | S. cerevisiae deletion strains, locus YOR069W, strain VPS5, hits give low values 1 | S. cerevisiae deletion strains, locus YOR070C, strain gyp1, hits give low values 0.985 | S. cerevisiae deletion strains, locus YOR080W, strain dia2, hits give low values 0.974 | S. cerevisiae deletion strains, locus YOR083W, strain WHI5, hits give low values 0.989 | S. cerevisiae deletion strains, locus YOR106W, strain vam3, hits give low values 0.987 | S. cerevisiae deletion strains, locus YOR136W, strain idh2, hits give low values 1.02 | S. cerevisiae deletion strains, locus YOR144C, strain elg1, hits give low values 1.02 | S. cerevisiae deletion strains, locus YOR184W, strain ser1, hits give low values 0.912 | S. cerevisiae deletion strains, locus YOR231W, strain MKK1, hits give low values 0.944 | S. cerevisiae deletion strains, locus YOR265W, strain rbl2, hits give low values 0.985 | S. cerevisiae deletion strains, locus YOR270C, strain vph1, hits give low values 1.11 | S. cerevisiae deletion strains, locus YOR290C, strain snf2, hits give low values 0.998 | S. cerevisiae deletion strains, locus YOR316C, strain cot1, hits give low values 1.03 | S. cerevisiae deletion strains, locus YPL051W, strain arl3, hits give low values 0.987 | S. cerevisiae deletion strains, locus YPL055C, strain LGE1, hits give low values 0.995 | S. cerevisiae deletion strains, locus YPL078C, strain atp4, hits give low values 0.979 | S. cerevisiae deletion strains, locus YPL106C, strain sse1, hits give low values 0.98 | S. cerevisiae deletion strains, locus YPL240C, strain hsp82, hits give low values 0.986 | S. cerevisiae deletion strains, locus YPL256C, strain CLN2, hits give low values 0.953 | S. cerevisiae deletion strains, locus YPR119W, strain clb2, hits give low values 1.03 | S. cerevisiae deletion strains, locus YPR141C, strain kar3, hits give low values 1.03 | S. cerevisiae deletion strains, locus YPR163C, strain tif3, hits give low values 1.04 | S. cerevisiae deletion strains, locus YPR167C, strain met16, hits give low values 1.02 | S. cerevisiae deletion strains, strain wtn01, hits give low values 1.04 | S. cerevisiae strains, strain wild type, hits give low values 1

Source: PubChem BioAssay AID1159580 (chemical genetic matrix, 2015)
